PMC4336329 (PLoS ONE, 2015)
In all, about 310,000 compounds went through this assay and about 14,000 (4.5%) showed an effect of 50% or more. The effect is printed as a negative number. Shown is part of a subset that was picked to be rich in strong results.

target: human ether-à-go-go-related gene (hERG) potassium channel (human, UniProt Q12809); assay: primary screen, population patch clamp on CHO cells stably expressing hERG; higher = less effect of the substance
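Further: peak tail current of the secondary pulse compared with the same well before compound.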

Chain of human ether-à-go-go-related gene (hERG) potassium channel (Q12809 whole entry, looked up): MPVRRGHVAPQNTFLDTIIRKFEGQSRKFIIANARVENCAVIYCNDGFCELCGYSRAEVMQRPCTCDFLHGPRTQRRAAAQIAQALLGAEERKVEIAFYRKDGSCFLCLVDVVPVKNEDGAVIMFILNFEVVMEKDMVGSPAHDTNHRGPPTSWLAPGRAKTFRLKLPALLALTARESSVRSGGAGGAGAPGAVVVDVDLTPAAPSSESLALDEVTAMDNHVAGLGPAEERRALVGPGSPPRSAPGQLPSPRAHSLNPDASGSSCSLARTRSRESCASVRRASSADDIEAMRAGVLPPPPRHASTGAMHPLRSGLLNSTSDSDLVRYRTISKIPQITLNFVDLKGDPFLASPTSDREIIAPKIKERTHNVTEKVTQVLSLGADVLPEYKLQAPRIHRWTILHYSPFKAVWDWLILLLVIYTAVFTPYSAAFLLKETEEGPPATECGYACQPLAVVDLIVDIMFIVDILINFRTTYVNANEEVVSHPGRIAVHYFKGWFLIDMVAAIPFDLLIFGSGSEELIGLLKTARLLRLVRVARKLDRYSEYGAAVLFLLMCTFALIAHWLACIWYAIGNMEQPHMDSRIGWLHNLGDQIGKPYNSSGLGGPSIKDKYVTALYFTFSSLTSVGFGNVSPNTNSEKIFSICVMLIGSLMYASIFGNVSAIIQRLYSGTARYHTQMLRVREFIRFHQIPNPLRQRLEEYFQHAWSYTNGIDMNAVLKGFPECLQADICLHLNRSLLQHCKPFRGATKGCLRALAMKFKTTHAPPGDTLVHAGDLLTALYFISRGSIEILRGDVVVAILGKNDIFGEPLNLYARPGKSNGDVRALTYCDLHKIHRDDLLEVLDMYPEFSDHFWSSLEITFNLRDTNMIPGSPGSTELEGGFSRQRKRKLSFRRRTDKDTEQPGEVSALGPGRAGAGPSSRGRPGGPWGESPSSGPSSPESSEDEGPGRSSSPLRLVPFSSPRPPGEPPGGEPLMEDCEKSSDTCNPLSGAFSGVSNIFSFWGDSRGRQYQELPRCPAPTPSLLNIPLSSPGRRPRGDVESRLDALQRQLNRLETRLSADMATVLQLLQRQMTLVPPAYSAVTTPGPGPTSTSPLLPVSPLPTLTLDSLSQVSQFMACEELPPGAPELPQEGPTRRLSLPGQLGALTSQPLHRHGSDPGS

Compared with `COc1cc(CNCC2CCCO2)ccc1OCC(N)=O.Cl` (stereo not drawn), `COc1ccc(CCN2C(=O)CSC2c2cccc([N+](=O)[O-])c2)cc1OC` (stereo not drawn) is lower in “hERG current change (%, negative = inhibition) at 10uM” value: 16.3% for the first, -3.39% for the second.

Compared with `CCOc1ccc(S(=O)(=O)N2CCC(C(=O)NCc3cccnc3)CC2)cc1`, `CCOC(=O)N1CCN(C(=O)C2CCN(S(=O)(=O)c3ccc(F)cc3)CC2)CC1` is higher in “hERG current change (%, negative = inhibition) at 10uM” value: -27.1% for the first, -19.3% for the second.

Going from `CCCC1(c2ccccc2)NC(=O)N(CC(=O)Nc2cc(C)on2)C1=O` (stereo not drawn) to `Cc1cc(NC(=O)C2CC(=O)N(c3ccccc3Cl)C2)no1` (stereo not drawn), the “hERG current change (%, negative = inhibition) at 10uM” value falls from 23.6% to 14.6%.

Going from `CCc1nn(CC(=O)NCCc2ccc(S(N)(=O)=O)cc2)c(=O)c2cc3sccc3n12` to `CC(=O)Nc1ccc(NC(=O)CN(C)S(=O)(=O)c2ccc3nc(C)sc3c2)cc1`, the “hERG current change (%, negative = inhibition) at 10uM” value rises from 20.1% to 25.7%.

Compared with `Oc1ccc(O)c(/C(=N/Nc2ccccc2)c2ccccc2)c1`, `CC(=O)Nc1ccc(S(=O)(=O)Nc2nc3ccccc3nc2Nc2ccccc2)cc1` is lower in “hERG current change (%, negative = inhibition) at 10uM” value: 11% for the first, 10.3% for the second.

Compared with `O=c1n(-c2cccc(Cl)c2)c(=O)n2n1CCC2`, `Cc1ccc(N2CCN(C(=O)Nc3cccc([N+](=O)[O-])c3)CC2C)cc1` (stereo not drawn) is lower in “hERG current change (%, negative = inhibition) at 10uM” value: -6.81% for the first, -78.3% for the second.

First: O=C(CCN1CCN(c2ccc(Cl)cc2)CC1)Nc1nccs1
Second: CC(=O)Nc1sc2c(c1CN1CCN(c3ccc(F)cc3)CC1)CCCC2
The “hERG current change (%, negative = inhibition) at 10uM” value of the first is lower: -13.3% for the first, -6.73% for the second.

Compared with `COc1cc(C2c3c(oc4c(C)cc(C)cc4c3=O)C(=O)N2Cc2cccnc2)ccc1O` (stereo not drawn), `CSc1nnc2c3cc(C)ccc3n(Cc3ccccc3)c2n1` is lower in “hERG current change (%, negative = inhibition) at 10uM” value: 5.03% for the first, 2.55% for the second.

First: COCC(C)n1c(C)cc(C(=O)COC(=O)/C=C/c2cccc(F)c2)c1C (stereo not drawn)
Second: Cc1nn(Cc2ccccc2)c(Cl)c1/C=C/C(=O)OC(C)C(=O)N1CCCC1 (stereo not drawn)
The “hERG current change (%, negative = inhibition) at 10uM” value of the first is lower: -31.6% for the first, 18.7% for the second.

Compared with `O=C(N/C(=C\c1cccs1)C(=O)N1CCOCC1)c1cccs1`, `O=C(N/C(=C/c1cccs1)C(=O)N1CCOCC1)c1cccs1` is higher in “hERG current change (%, negative = inhibition) at 10uM” value: -9.07% for the first, -8.41% for the second.

Going from `Cc1ccc(C(=O)N/C(=C/c2cccs2)C(=O)N2CCCCCC2)cc1` to `Cc1ccc(C(=O)N/C(=C\c2cccs2)C(=O)N2CCCCCC2)cc1`, the “hERG current change (%, negative = inhibition) at 10uM” value falls from -46% to -50.7%.

First: Cc1ccc(C(=O)N/C(=C/c2cccs2)C(=O)N2CCCCC2)cc1
Second: CN1CCN(C(=O)/C(=C\c2cccs2)NC(=O)c2cccs2)CC1
The “hERG current change (%, negative = inhibition) at 10uM” value of the first is higher: -35.4% for the first, -72.5% for the second.

First: C/C(=N\NC(=O)CNC(=O)c1ccc2c(c1)OCCO2)c1ccco1
Second: O=C(NCc1cccc(Cl)c1)c1ccc2c(c1)OCO2
The “hERG current change (%, negative = inhibition) at 10uM” value of the first is higher: 10.7% for the first, 0.973% for the second.

First: CC(=O)Nc1ccc(S(=O)(=O)N2CCN(CCCOc3ccccc3Cl)CC2)cc1
Second: O=S(=O)(Nc1ncccn1)c1ccc(NC(=S)N2CCN(Cc3ccc(F)cc3Cl)CC2)cc1
The “hERG current change (%, negative = inhibition) at 10uM” value of the first is lower: -49.6% for the first, 22% for the second.

Compared with `CN(CCN1CCOCC1)C(=O)CC1C(=O)NCCN1Cc1ccccc1F` (stereo not drawn), `CSc1ccccc1C(=O)NC1CCCN(Cc2ccccc2F)C1` (stereo not drawn) is lower in “hERG current change (%, negative = inhibition) at 10uM” value: 12% for the first, -11.5% for the second.

Compared with `Cc1csc(NC(=O)CSc2nnc(-c3ccccn3)n2-c2ccc(C)c(C)c2)n1`, `Cc1ccc(-n2c(SCC(N)=O)nnc2-c2ccccn2)cc1C` is higher in “hERG current change (%, negative = inhibition) at 10uM” value: -78.5% for the first, 8.79% for the second.

Compared with `Cc1csc(NC(=O)CSc2ccc(-c3ccc(F)cc3)nn2)n1`, `Cc1csc(NC(=O)CSc2ccc(-c3ccccc3)nn2)n1` is lower in “hERG current change (%, negative = inhibition) at 10uM” value: -26.8% for the first, -66.9% for the second.

First: Cc1csc(NC(=O)CSc2ccc(-c3ccccn3)nn2)n1
Second: Cc1nnc(NC(=O)CSc2ccc(-c3ccccn3)nn2)s1
The “hERG current change (%, negative = inhibition) at 10uM” value of the first is lower: -73.6% for the first, 12.1% for the second.

Compared with `Cc1csc(SCC(=O)Nc2nc(-c3ccccc3)cs2)n1`, `CC(OC(=O)c1ccc(O)cc1)C(=O)Nc1nc(-c2ccccc2)cs1` (stereo not drawn) is lower in “hERG current change (%, negative = inhibition) at 10uM” value: -8.35% for the first, -17.8% for the second.

Going from `CCN(CC)C(=O)CSc1nnc(-c2ccccn2)n1-c1ccc(C)c(C)c1` to `Cc1cc(C)cc(NC(=O)CSc2ccc(-c3ccccn3)nn2)c1`, the “hERG current change (%, negative = inhibition) at 10uM” value rises from -24.8% to 8.61%.

Compared with `CCOC(=O)c1c(C)nc2c(c1-c1ccccc1)C(=O)CC(C)(C)C2`, `CCCCC(=Nc1ccccc1OC)C1=C(O)CC(c2ccccc2)CC1=O` (stereo not drawn) is higher in “hERG current change (%, negative = inhibition) at 10uM” value: -16.8% for the first, 3.11% for the second.

Compared with `CC(=O)NC1C(OCc2cccc(Br)c2)OC(COC(C)=O)C(OC(C)=O)C1OC(C)=O` (stereo not drawn), `COc1cc(C(=O)N2CCC(C(=O)Nc3cccc(C(C)=O)c3)CC2)cc(OC)c1OC` is higher in “hERG current change (%, negative = inhibition) at 10uM” value: -12.4% for the first, -2.12% for the second.

First: CNC(=O)c1ccccc1Sc1ccccc1C#N
Second: O=C(Nc1ccc(C(=O)N2CCCC2)cc1)c1ccccc1Br
The “hERG current change (%, negative = inhibition) at 10uM” value of the first is lower: 19.1% for the first, 19.8% for the second.

Going from `CCOc1cc(N2CCOCC2)c(OCC)cc1NC(=O)C(C)(C)C` to `CCc1cccc(C)c1NC(=O)C1CCN(C(=O)c2ccc([N+](=O)[O-])cc2)CC1`, the “hERG current change (%, negative = inhibition) at 10uM” value falls from 17.4% to -48.2%.

Compared with `CC(=O)c1cccc(NC(=O)C2CCN(C(=O)c3ccc([N+](=O)[O-])cc3)CC2)c1`, `Cc1ccc(C(=O)N2CCC(C(=O)Nc3cccc([N+](=O)[O-])c3)CC2)cc1` is lower in “hERG current change (%, negative = inhibition) at 10uM” value: -69.6% for the first, -80.1% for the second.

Compared with `O=C(Nc1ccc(F)cc1)C1CCN(C(=O)c2ccc([N+](=O)[O-])cc2)CC1`, `CC(=O)Nc1ccc(NC(=O)C2CCN(C(=O)c3ccc([N+](=O)[O-])cc3)CC2)cc1` is higher in “hERG current change (%, negative = inhibition) at 10uM” value: -4.16% for the first, -0.926% for the second.

Going from `O=C(Nc1cccc([N+](=O)[O-])c1)N1CCN(c2ccccc2)CC1` to `O=C(Nc1cccc([N+](=O)[O-])c1)C1CCN(C(=O)Cc2ccccc2)CC1`, the “hERG current change (%, negative = inhibition) at 10uM” value falls from -38.7% to -43.3%.

First: CC(=O)c1ccc(NC(=O)N2CCN(c3ccc(C)cc3)C(C)C2)cc1 (stereo not drawn)
Second: O=C(Nc1ccccc1)C1CCN(C(=O)c2ccc([N+](=O)[O-])cc2)CC1
The “hERG current change (%, negative = inhibition) at 10uM” value of the first is higher: -19.6% for the first, -71.4% for the second.

Going from `CC(=O)c1cccc(NC(=O)C2CCN(C(=O)c3ccccc3Cl)CC2)c1` to `CSc1cccc(NC(=O)/C=C/c2ccc(Cl)cc2)c1`, the “hERG current change (%, negative = inhibition) at 10uM” value falls from -0.359% to -4.08%.

First: NC(=O)CN1C2CCC1CC(NC(=O)C1CC1)C2 (stereo not drawn)
Second: O=C1NCCCC1C(=O)N/N=C/c1ccccc1 (stereo not drawn)
The “hERG current change (%, negative = inhibition) at 10uM” value of the first is higher: 14.7% for the first, -4.35% for the second.

Going from `COc1ccccc1NS(=O)(=O)c1ccc(O)cc1` to `COC(=O)c1ccc(COc2ccc(F)cc2)o1`, the “hERG current change (%, negative = inhibition) at 10uM” value falls from 1.44% to -27.4%.

Going from `COc1nc(N=C(N)N)nc2c(C)cccc12` to `COc1ccc2c(CC(=O)Nc3ncc(C)s3)coc2c1`, the “hERG current change (%, negative = inhibition) at 10uM” value rises from -2.93% to 5.72%.

Compared with `O=C(c1cc2sccc2n1Cc1ccccc1)N1CCCc2ccccc21`, `CSc1nnc2c3cc(F)ccc3n(Cc3ccccc3)c2n1` is higher in “hERG current change (%, negative = inhibition) at 10uM” value: 1.8% for the first, 13.6% for the second.

Going from `Cc1ccc(CNc2ncc(-c3ccc4c(c3)OCO4)n2C)cc1.O=C(O)C(=O)O` to `Cn1c(-c2ccc3c(c2)OCO3)cnc1NCc1ccccc1.O=C(O)C(=O)O`, the “hERG current change (%, negative = inhibition) at 10uM” value falls from -59% to -60%.

Going from `Cn1c(-c2ccc3c(c2)OCO3)cnc1NC(=O)CCC(=O)NCCc1ccccc1` to `Cn1c(-c2ccc3c(c2)OCO3)cnc1NCc1cccc(Cl)c1.O=C(O)C(=O)O`, the “hERG current change (%, negative = inhibition) at 10uM” value falls from -6.98% to -74%.

First: Cc1ccc(CNc2ccc3c(c2)OCO3)cc1
Second: Cn1c(-c2ccc3c(c2)OCO3)cnc1NCc1cccc(O)c1.O=C(O)C(=O)O
The “hERG current change (%, negative = inhibition) at 10uM” value of the first is higher: -4.29% for the first, -23.1% for the second.

Going from `Cn1c(-c2ccc3c(c2)OCO3)cnc1N` to `COc1cc(C2C(C#N)=C(N)Oc3cc(N(C)C)ccc32)cc2c1OCO2` (stereo not drawn), the “hERG current change (%, negative = inhibition) at 10uM” value rises from -16.5% to -6.32%.

First: CN(C)c1ccc(C(CC(=O)O)C(=O)O)cc1 (stereo not drawn)
Second: CCOc1ccc(C(=O)CCC(=O)Nc2ncccc2O)cc1
The “hERG current change (%, negative = inhibition) at 10uM” value of the first is higher: 14.4% for the first, 5.51% for the second.

Going from `Cc1ccccc1OCC(O)Cn1c(NCCN(C)C)nc2c1c(=O)n(C)c(=O)n2C` (stereo not drawn) to `COc1cc(/C=C2/SC(=S)N(CCC(=O)Nc3ccccc3)C2=O)cc(OC)c1OC`, the “hERG current change (%, negative = inhibition) at 10uM” value rises from -20.3% to 13.8%.

First: CNC(C)C#Cc1ccc2c(=O)c3c(OC)cccc3oc2c1 (stereo not drawn)
Second: CCN(CC)CCSc1nnc2c3cc(C)ccc3n(Cc3ccccc3)c2n1
The “hERG current change (%, negative = inhibition) at 10uM” value of the first is higher: 0.579% for the first, -79.1% for the second.

Going from `CC(C)(C)c1ccc(C(=O)Nc2cccnc2)cc1` to `CC(C)(C)c1ccc(C(=O)Nc2ccc(Oc3cccnc3)nc2)cc1`, the “hERG current change (%, negative = inhibition) at 10uM” value falls from -18.7% to -61.2%.

Compared with `O=C(Nc1ccc(Oc2cccnc2)nc1)c1ccc(C(F)(F)F)cc1`, `O=c1cc(CNc2cc(C(F)(F)F)cc(C(F)(F)F)c2)nc2sccn12` is higher in “hERG current change (%, negative = inhibition) at 10uM” value: -30% for the first, -6.36% for the second.

Compared with `Cc1ccc2c(c1)c1nnc(SCC(=O)Nc3cccc(Cl)c3C)nc1n2CC(=O)O`, `CCN(CC)CCSc1nnc2c3cc(F)ccc3n(Cc3ccccc3)c2n1` is lower in “hERG current change (%, negative = inhibition) at 10uM” value: 19.6% for the first, -77% for the second.

In the case of `NNc1nnc2c3cc(F)ccc3n(Cc3ccccc3)c2n1`, the “hERG current change (%, negative = inhibition) at 10uM” value is reported as -22.4%.
